Hit rate of the full screen: of about 16,000 compounds, about 2,600 (16%) were called active. Inconclusive results (about 20%) are left out. A selection follows. A number with no mark means an inactive call. Calls come from the whole dose curve; as a rule, active = well fitted curve in the direction sought with a large enough effect; inconclusive = small, poorly fitted or top-dose-only effect, or effect the other way; inactive = no such curve, though single readings can be large or run the other way.
Each molecule was assayed against Cytochrome P450 2D6 (Homo sapiens) (UniProt P10635) (assay: Cytochrome panel assay with activity outcomes). Conditions: recombinant CYP, pro-luciferin dealkylation, luminescence, p450-cyp2d6; series mostly up to 57.1 µM; activity, negative = inhibition: at the top concentration.
% is set by controls: 0 for no effect and ±100 for the full control effect.

Chain of Cytochrome P450 2D6 (Homo sapiens) (P10635 whole entry, looked up): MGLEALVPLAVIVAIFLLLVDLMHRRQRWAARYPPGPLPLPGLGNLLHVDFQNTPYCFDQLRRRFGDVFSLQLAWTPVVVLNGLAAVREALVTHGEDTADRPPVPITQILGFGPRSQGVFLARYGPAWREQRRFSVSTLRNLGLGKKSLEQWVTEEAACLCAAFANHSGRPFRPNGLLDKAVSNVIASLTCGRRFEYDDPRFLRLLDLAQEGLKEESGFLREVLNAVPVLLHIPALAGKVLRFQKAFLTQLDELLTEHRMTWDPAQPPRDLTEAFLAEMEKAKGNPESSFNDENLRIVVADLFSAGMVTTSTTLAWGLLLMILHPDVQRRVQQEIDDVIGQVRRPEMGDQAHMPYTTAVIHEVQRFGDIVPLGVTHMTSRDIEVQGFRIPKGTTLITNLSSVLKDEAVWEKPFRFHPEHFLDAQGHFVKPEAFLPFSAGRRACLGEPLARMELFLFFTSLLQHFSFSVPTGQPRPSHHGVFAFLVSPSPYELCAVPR

Going from `CC1=NNC(=O)C1CCC(=O)N/N=C\c1ccccc1[N+](=O)[O-]` (centres undefined) to `C/C(=N\NC(=O)c1[nH]c2c([N+](=O)[O-])cc(C)cc2c1-c1ccccc1)c1cccnc1`, the “activity, negative = inhibition” value falls from 3.05% to -15.9%.

First: C/C(=N\N=C1\NC(=O)CC(C(=O)O)S1)c1cccs1 (centres undefined)
Second: O=C(CCC(=O)Nc1ccccc1)NNC(=O)c1cccs1
The “activity, negative = inhibition” value of the first is lower: -14.7% for the first, 11.3% for the second.

Compared with `COCCN1C(=O)c2ccccc2C(C(=O)Nc2ccc3c(c2)OCCO3)C1c1ccc(F)cc1` (centres undefined), `COc1ccc(NC(=O)C2c3cc(OC)c(OC)cc3C(=O)N(C)C2c2cccnc2)cc1OC` (centres undefined) is higher in “activity, negative = inhibition” value: -15.1% for the first, -3% for the second.

First: Cc1nn(-c2ccccc2)c(Cl)c1C(=O)Nc1c(C)n(C)n(-c2ccccc2)c1=O
Second: Cc1nnc(SCC(=O)N2CC(=O)Nc3ccccc32)n1Cc1ccccc1
The “activity, negative = inhibition” value of the first is higher: 6.41% for the first, -3.02% for the second.

First: CCC(C)NC(=O)c1c(C)cc(=O)oc1C (centres undefined)
Second: CCn1ccc(C(=O)NC2C(=O)N3C(C(=O)O)=C(C)CSC23)n1 (centres undefined)
The “activity, negative = inhibition” value of the first is lower: 4.71% for the first, 17% for the second.

Going from `CCC(=O)N1CCc2cc(S(=O)(=O)NC(C(=O)NCc3ccc(F)cc3)C(C)C)ccc21` (centres undefined) to `COc1ccc(N(C)S(=O)(=O)c2ccc3c(c2)CCC(=O)N3)cc1`, the “activity, negative = inhibition” value falls from 0.907% to -12.3%.

First: CNC(=S)Nc1ccc(Nc2ccccc2)cc1
Second: S=C(Nc1ccccc1)Nc1ccc(OCc2ccccc2)cc1
The “activity, negative = inhibition” value of the first is lower: -29.5% for the first, -25.1% for the second.

Compared with `COc1cccc(Nc2ncc3nc(-c4cccs4)c(=O)n(CCC#N)c3n2)c1`, `COc1ccc(-n2c(=O)c(-c3cccs3)nc3cncnc32)cc1` is higher in “activity, negative = inhibition” value: -4.4% for the first, 0.751% for the second.

First: CCOC(=O)c1ccc(-c2ccc(CO)o2)cc1
Second: Cc1ccc(C(=O)c2cn(-c3ccc(F)c(Cl)c3)nn2)cc1
The “activity, negative = inhibition” value of the first is lower: -15% for the first, 6.95% for the second.

First: O=C(N/N=C/c1ccc(OCc2ccccc2)cc1)c1cccs1
Second: Cc1ccsc1-c1nc(-c2ccccc2)c(-c2ccccc2)[nH]1
The “activity, negative = inhibition” value of the first is lower: -1.86% for the first, -0.505% for the second.

Compared with `COc1ccc(N2C(=O)NC3CC2(C)Oc2ccccc23)cc1OC` (centres undefined), `CCn1c2ccccc2c2cc(N=C3SC(CC(=O)Nc4ccccc4OC)C(=O)N3C)ccc21` (centres undefined) is lower in “activity, negative = inhibition” value: -0.582% for the first, -2.34% for the second.

Compared with `CCOC(=O)N1CCC(NC(=O)CSCc2cnn(-c3ccccc3)c2-n2cccc2)CC1`, `COc1ccc(-n2c(=O)c(-c3ccccc3)nc3cnc(N4CCNCC4)nc32)cc1` is higher in “activity, negative = inhibition” value: -28.7% for the first, -3.98% for the second.

Going from `CC1(C)Oc2cc(N)c([N+](=O)[O-])cc2O1` to `Cc1cc(=O)[nH]c2c1c(C)nn2C1CCOC(C)(C)C1` (centres undefined), the “activity, negative = inhibition” value falls from -5.57% to -7.73%.

First: O=[N+]([O-])c1cccc(/C(=N/N=C/c2ccccc2Br)C23CN4CN(CN(C4)C2)C3)c1
Second: O=C(Nc1nnc(CCS(=O)(=O)c2ccc(Br)cc2)s1)c1ccc([N+](=O)[O-])cc1
The “activity, negative = inhibition” value of the first is lower: -6.29% for the first, -1.29% for the second.

Going from `Cc1ccc(C(=O)NNC(=O)c2cc3cc4ccccc4nc3s2)cc1` to `CN(C)C(=O)c1ccc(-c2nc(Nc3ccncc3)c3ccccc3n2)cc1`, the “activity, negative = inhibition” value falls from 19.3% to -6.54%.

First: c1ccc(-c2n[nH]c(-c3ccccc3)c2-c2nc3ccccc3[nH]2)cc1
Second: CN(C)C(=O)c1ccc(-c2nc(Nc3ccccc3)c3ccccc3n2)cc1
The “activity, negative = inhibition” value of the first is lower: -22.8% for the first, -14.8% for the second.

First: O=c1cnc2cnc(Oc3ccccc3)nc2n1C1CC1
Second: CCN(CC)c1nc(Nc2ccccc2)nc(Oc2ccc(C(=O)OC)cc2)n1
The “activity, negative = inhibition” value of the first is lower: -9.03% for the first, -6.17% for the second.

Going from `CC[C@](N)(CCC(=O)O)C(=O)O` to `CCNC(=O)C/C(C)=N/NC(=O)C12CC3CC(CC(C3)C1)C2`, the “activity, negative = inhibition” value falls from -1.06% to -13.3%.

Compared with `CCSc1nnc(NC(=O)COc2ccc3ccccc3c2)s1`, `COc1ccc(NC(=O)N2CC[C@@]3(CCCN(C(=O)c4ccc(OC)cc4)C3)C2)cc1` is higher in “activity, negative = inhibition” value: -5.34% for the first, 12.9% for the second.

Compared with `N[C@@H](Cc1cnc[nH]1)C(=O)O`, `COc1ccc(NC(=O)N2CCCC3(CCN(C(=O)c4cccn4C)CC3)C2)cc1` is higher in “activity, negative = inhibition” value: 2.38% for the first, 3.7% for the second.

Compared with `CCn1c(SCc2ccc(C#N)cc2)nnc1-c1ccc(S(=O)(=O)N2CCCCC2)cc1`, `COCC1C2CC[C@H]3C(OCc4ccc(F)cc4C(F)(F)F)OC[C@]4(C)[C@H]3C2=C(CN4C(=O)OC(C)(C)C)[C@H](C)C1COC` (some centres undefined) is lower in “activity, negative = inhibition” value: 7.38% for the first, -9.86% for the second.

`C/C(CCc1ccc2c(c1)OCO2)=N\N=C1\NC(=O)CC(C(=O)Nc2ccccc2)S1` (centres undefined) was tested, and the AC50 was 8.91 µM (active).
`C1CCC(C(C[C@@H]2CCCCN2)C2CCCCC2)CC1` was tested, and the AC50 was 0.501 µM (active).
`CC(C)(C)NC(=S)Nc1ccc(Nc2ccccc2)cc1` was tested, and the AC50 was 14.1 µM (active).
With `COCC(=O)O[C@]1(CCN(C)CCCc2nc3ccccc3[nH]2)CCc2cc(F)ccc2[C@@H]1C(C)C` the AC50 was 0.316 µM (active).
`C=CCC(C)(NCc1ccccc1)c1ccco1` (centres undefined) was tested, and the AC50 was 3.98 µM (active).
With `Oc1ccc(-c2nc(-c3ccc(F)cc3)c(-c3ccncc3)[nH]2)cc1` the AC50 was 5.01 µM (active).
In the case of `Nc1nnc(SCCOc2cccc(Br)c2)s1`, the AC50 is reported as 11.2 µM (active).
`CN(C)c1ccc(-c2nc(-n3ccnc3)c3ccccc3n2)cc1` was tested, and the AC50 was 7.94 µM (active).
In the case of `CN(C)C(=O)c1ccc(-c2nc(-n3ccnc3)c3ccccc3n2)cc1`, the AC50 is reported as 15.8 µM (active).
For `Fc1ccc(C(OCCCc2cnc[nH]2)c2ccc(F)cc2)cc1`, the AC50 was 0.631 µM (active).
`COc1ccc(C(O)c2nccn2Cc2ccccc2)cc1` (centres undefined) was tested, and the AC50 was 10 µM (active).
In the case of `N#Cc1ccc(C(c2nnnn2Cc2ccccc2)N2CCCC2)cc1` (centres undefined), the AC50 is reported as 7.94 µM (active).

Going from `NC(N)=NC[C@@H]1CCCCCCN1` to `C1CCN(CC[C@@H]2CCCCN2)CC1`, the activity, negative = inhibition falls from 5.74% [at 11.4 µM] to -9.75% [at 11.4 µM].

Compared with `O=C(O)c1ccccc1-c1ccccc1C(=O)Nc1ccc2c(c1)Cc1ccccc1-2`, `O=S(=O)(O)c1ccc2cc(N=Nc3cc(S(=O)(=O)O)c4cccnc4c3O)ccc2c1` is lower in activity, negative = inhibition: 8.94% [at 11.4 µM] for the first, -2.47% [at 11.4 µM] for the second.

Going from `O=C(O)CC12C[C@H]3C[C@@H](CC(O)(C3)C1)C2` to `COc1ccc(-c2cnnc(CCCn3ccnc3-c3ccccc3)n2)cc1`, the activity, negative = inhibition falls from 1.29% [at 11.4 µM] to -4.95% [at 11.4 µM].

`COc1ccc([C@H](O)c2ccccn2)cc1` showed an activity, negative = inhibition of 0.937% [at 11.4 µM].

Compared with `C[C@@H](O)[C@H]1C(=O)N2C(C(=O)O)=C(S[C@@H]3CN[C@H](C(=O)N(C)C)C3)[C@H](C)[C@H]12`, `Cc1c(N(C)CS(=O)(=O)O)c(=O)n(-c2ccccc2)n1C` is higher in “activity, negative = inhibition” value: 4.97% [at 25.6 µM] for the first, 10.2% [at 25.6 µM] for the second.

For `COC(=O)Nc1nc2ccc(SC(C)C)cc2[nH]1`, the “activity, negative = inhibition” value was -3.07% [at 25.6 µM].

Source: PubChem BioAssay AID1851 (National Center for Advancing Translational Sciences (NCATS), 2009)
